Source: PubChem BioAssay AID1211 (NMMLSC, 2008)
Calls of active or inactive are those of the source. The rule behind the calls is not given here.

Molecular target: Estrogen receptor (Homo sapiens) (UniProt P03372)
Test: ERalpha ligand binders by competition, primary screen, cell-based, Cos7 ERalpha-GFP, flow cytometry (AID 1211);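 note: 0% = DMSO vehicle wells and 100% = no E2-Alexa633 signal left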
Settings: fluorescent ligand competition, stronger effect = higher value

Chain of Estrogen receptor (Homo sapiens) (P03372 whole entry, looked up): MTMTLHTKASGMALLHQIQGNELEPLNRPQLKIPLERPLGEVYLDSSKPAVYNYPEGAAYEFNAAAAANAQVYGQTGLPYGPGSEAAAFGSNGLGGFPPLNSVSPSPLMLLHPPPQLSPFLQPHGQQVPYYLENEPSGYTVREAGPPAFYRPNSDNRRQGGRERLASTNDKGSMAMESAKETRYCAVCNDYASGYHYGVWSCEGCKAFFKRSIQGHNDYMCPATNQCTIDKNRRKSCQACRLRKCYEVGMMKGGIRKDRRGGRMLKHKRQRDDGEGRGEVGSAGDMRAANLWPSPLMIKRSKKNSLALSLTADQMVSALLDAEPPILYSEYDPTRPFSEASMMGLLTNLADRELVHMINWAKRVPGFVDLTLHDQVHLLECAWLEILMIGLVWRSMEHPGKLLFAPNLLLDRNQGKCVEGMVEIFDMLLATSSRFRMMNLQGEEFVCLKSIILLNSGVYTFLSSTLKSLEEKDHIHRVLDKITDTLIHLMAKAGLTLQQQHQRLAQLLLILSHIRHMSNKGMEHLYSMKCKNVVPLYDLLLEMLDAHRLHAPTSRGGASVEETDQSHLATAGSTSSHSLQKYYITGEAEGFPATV

SMILES	inhibition of ligand binding (at 10 µM)	inhibition of ligand binding (binding inhibition, at 0.1 µM) [%]
COC(=O)c1ccc(CC(=O)c2c(C)cc(O)cc2O)o1	34% (inactive)	43
COc1cc(C2C(C#N)=C(N)Oc3cc(C)oc(=O)c32)cc2c1OCO2 (configuration not stated)	9% (inactive)	
O=C1CC(c2ccc3c(c2)OCO3)c2ccc3ccccc3c2N1 (configuration not stated)	0% (inactive)	
Cc1csc(C(C#N)C(=O)c2ccncc2)n1 (configuration not stated)	33% (inactive)	
CC(C)c1ccc2c(c1)[C@H]1OCC[C@H]1[C@@H](c1cccs1)N2	0% (inactive)	20
O=C(Oc1cccc(-c2cnc3ccccc3n2)c1)c1ccco1	12% (inactive)	
Cc1c(N=Cc2ccc(O)c(Br)c2)cccc1[N+](=O)[O-]	0% (inactive)	23
COc1ccccc1C1Nc2c(C(=O)O)cccc2C2C3CCC(C3)C12 (configuration not stated)	19% (inactive)	
O=C1NCCCC2c3cc(O)c4ccccc4c3OC12N1CCCCC1 (configuration not stated)	25% (inactive)	23
CCCc1c(C(=O)OCC)[nH]c2c1C(=O)CC(c1ccccc1)C2 (configuration not stated)	27% (inactive)	
CC(C)C1CC(CCNCc2ccc3c(c2)OCO3)(c2ccccc2)CCO1 (configuration not stated)	26% (inactive)	
O=C(OC1CCCCC1)c1ccc2c(c1)C1C=CCC1C(C(=O)O)N2 (configuration not stated)	42% (inactive)	14
Cc1nnc(NC(=O)Cc2cccs2)s1	44% (inactive)	42
COc1cc([N+](=O)[O-])cc2c1NC(c1ccc(Br)cc1)C1CC=CC21 (configuration not stated)	0% (inactive)	
CCn1c(SCC(=O)N2CCOCC2)nc2oc3c(Cl)cc(Cl)cc3c(=O)c2c1=O	22% (inactive)	5
CCc1oc2c(C)c(O)ccc2c(=O)c1-c1ccc2ccccc2n1	14% (inactive)	54
COc1ccc(/C=N/NC(=O)c2nc(-c3ccccc3)cc(-c3ccccc3)n2)cc1O	56% (active)	97
COc1ccc(-n2cc3c(c(C#N)c2=N)CC(C)(C)CC3=O)cc1	29% (inactive)	
Oc1ccc2c(c1)c1c3n2CCNC3CCC1 (configuration not stated)	0% (inactive)	
Cc1c(O)ccc2c3c(c(=O)oc12)CCCC3	0% (inactive)	
CC(C)C1Nc2c(O)cc(Cl)c([N+](=O)[O-])c2C2C=CCC21 (configuration not stated)	40% (inactive)	16
O=C(COC(=O)c1ccccc1Oc1ccccc1)NCc1ccco1	13% (inactive)	53

SMILES	inhibition of ligand binding (at 10 µM)	inhibition of ligand binding (binding inhibition, at 0.1 µM) [%]
N#CC(C(=O)Nc1ccc(Cl)cc1)=C1Nc2ccccc2N1	48% (inactive)	21
O=C(NC1CC1)c1ccc2c(c1)C1C3CCC(C3)C1C(c1ccccc1)N2 (configuration not stated)	86% (active)	
O=[N+]([O-])c1ccc(Cl)c2c1C1C=CCC1C(c1ccccn1)N2 (configuration not stated)	53% (inactive)	
CCOC(=O)c1ccc2c(c1)C1C=CCC1C(c1cccc([N+](=O)[O-])c1)N2 (configuration not stated)	21% (inactive)	
O=C(CSc1ccc(Cl)cc1)c1ccco1	42% (inactive)	65
CC(=O)c1ccc2c(c1)C1C=CCC1C(c1ccc(S(=O)(=O)N3CCOCC3)cc1)N2 (configuration not stated)	0% (inactive)	
N#Cc1ccc(-c2cccnc2)nc1SCC(=O)Nc1sc2c(c1C#N)CCC2	15% (inactive)	
c1coc(-c2nnc3sc(Cc4cccs4)nn23)c1	24% (inactive)	14
CC(=O)NC12CC3CC(C1)CC(C(=O)OCC(=O)Nc1ncc(Cl)c(C)c1Cl)(C3)C2	21% (inactive)	
CCOc1cc2c(cc1OCC)C(C1CCCCC1)NCC2 (configuration not stated)	1% (inactive)	
Cc1ccc(-n2nnnc2SCC(=O)Nc2cccc(NC(=O)c3ccco3)c2)cc1C	46% (inactive)	7
COc1ccc(N2Cc3cccc(C(=O)O)c3C2=O)cc1	26% (inactive)	44
O=C(Nc1ccc(O)cc1)C1CC=CCC1 (configuration not stated)	6% (inactive)	9
Cc1ccc(Nc2nnc(SCC(=O)NCc3ccco3)s2)cc1	10% (inactive)	12
Cc1ccc(-n2cc3c(c(C#N)c2=N)CC(C)(C)CC3=O)cc1	35% (inactive)	
Cc1ccc(-n2nnnc2SCC(=O)Nc2ccc3c(c2)COC3=O)cc1C	27% (inactive)	9
ON=C1/C(=N\O)CC2(C/C1=N/O)OCCO2	33% (inactive)	48
C/C(=N\Nc1ccc([N+](=O)[O-])cc1)c1cccc(N)c1	4% (inactive)	35
CCN1CCN(Cc2c(O)c(Cl)cc3c(C)cc(=O)oc23)CC1	31% (inactive)	28
O=C(COC(=O)c1ccccc1)NCc1ccco1	29% (inactive)	27
Nc1nc2c(s1)CCc1c-2cnn1-c1ccccc1	13% (inactive)	21
